101 sequences from the supplement of paper PMC3334620 can be followed below.

The full ranking holds about 33,000 sequences; the median of “E-score (-0.5 to 0.5)” is about -0.053, and the highest 2% start at about 0.37. The list comes from a sample in which the highest values are over-represented; it also holds similar and randomly drawn sequences.

In the assay the target is Hap1 (UniProt P0CE41). Kind of assay: PBM E-score (8-mer binding enrichment) (E-score (-0.5 to 0.5)); higher = stronger / more preferred TF binding. The note with it: protein concentration: 200 nM; construct: GST-DNA-binding domain. The protocol: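 Universal 'all 10-mer' protein binding microarrays (Agilent AMADID 015681) probed with GST-tagged S. cerevisiae TFs (full-length or DBD) made by in vitro transcription/translation (PURExpress), about 100-200 nM. Bound TF was detected with fluorescent anti-GST. Each ungapped 8-mer (which stands for itself and its reverse complement) is scored by the PBM enrichment score (E-score), a modified Wilcoxon-Mann-Whitney statistic from -0.5 to +0.5, computed with the Universal PBM Analysis Suite. Scale: above 0.35 generally sequence-specific binding.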
UniProt P0CE41, sequence (P0CE41 whole entry, the tested form may be a part): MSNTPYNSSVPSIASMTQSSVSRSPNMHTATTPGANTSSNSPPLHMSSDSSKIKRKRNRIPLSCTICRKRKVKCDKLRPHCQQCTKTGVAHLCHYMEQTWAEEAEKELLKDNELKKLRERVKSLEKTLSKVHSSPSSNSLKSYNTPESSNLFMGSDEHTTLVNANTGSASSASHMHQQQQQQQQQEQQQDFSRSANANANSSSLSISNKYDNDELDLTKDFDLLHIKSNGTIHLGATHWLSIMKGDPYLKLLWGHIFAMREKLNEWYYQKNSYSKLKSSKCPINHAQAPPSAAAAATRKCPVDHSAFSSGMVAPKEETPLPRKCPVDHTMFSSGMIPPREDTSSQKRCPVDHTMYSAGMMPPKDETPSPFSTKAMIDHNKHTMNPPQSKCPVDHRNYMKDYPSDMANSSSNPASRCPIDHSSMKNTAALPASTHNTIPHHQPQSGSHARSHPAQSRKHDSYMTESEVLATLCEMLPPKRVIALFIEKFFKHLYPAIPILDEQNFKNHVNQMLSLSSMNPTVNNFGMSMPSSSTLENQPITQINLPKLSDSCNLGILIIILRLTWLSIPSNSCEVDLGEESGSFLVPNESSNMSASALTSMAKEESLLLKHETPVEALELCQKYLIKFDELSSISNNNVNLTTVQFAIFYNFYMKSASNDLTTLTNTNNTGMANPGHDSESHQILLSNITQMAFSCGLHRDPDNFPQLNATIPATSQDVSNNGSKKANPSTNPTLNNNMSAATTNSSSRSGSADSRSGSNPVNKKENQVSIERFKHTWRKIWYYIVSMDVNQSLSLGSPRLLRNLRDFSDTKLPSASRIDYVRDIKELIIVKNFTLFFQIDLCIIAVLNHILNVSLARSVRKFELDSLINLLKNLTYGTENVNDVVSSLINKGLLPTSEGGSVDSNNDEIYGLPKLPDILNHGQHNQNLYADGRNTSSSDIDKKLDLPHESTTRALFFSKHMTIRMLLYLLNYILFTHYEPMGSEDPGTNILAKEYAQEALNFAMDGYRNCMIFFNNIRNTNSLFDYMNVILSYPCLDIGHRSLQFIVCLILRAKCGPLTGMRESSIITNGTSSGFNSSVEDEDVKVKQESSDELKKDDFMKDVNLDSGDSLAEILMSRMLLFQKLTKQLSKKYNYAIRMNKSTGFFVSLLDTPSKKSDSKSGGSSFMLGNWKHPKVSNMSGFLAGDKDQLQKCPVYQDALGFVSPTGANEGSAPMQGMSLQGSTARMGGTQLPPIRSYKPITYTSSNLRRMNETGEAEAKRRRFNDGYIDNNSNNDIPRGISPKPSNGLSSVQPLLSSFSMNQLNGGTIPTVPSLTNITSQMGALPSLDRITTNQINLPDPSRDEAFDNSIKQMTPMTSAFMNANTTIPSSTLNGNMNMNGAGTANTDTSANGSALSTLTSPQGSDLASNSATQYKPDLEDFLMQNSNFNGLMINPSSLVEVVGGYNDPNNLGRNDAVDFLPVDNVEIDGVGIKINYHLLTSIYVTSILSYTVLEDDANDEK
For the sequence AGCGCCGA, the “PBM E-score” value stood at 0.372.

Consider TCCGAGAA, for which the “PBM E-score” value was 0.381.

For CACCCCGA, the “PBM E-score” value was 0.229.

On to ATCGGACG, for which the “PBM E-score” value worked out at 0.422.

Take TAGGACCA: the “PBM E-score” value was -0.0211.

Regarding GAGGCCAA, the “PBM E-score” value was determined as -0.0324.

As for AAACCCGA, the “PBM E-score” value is 0.439.

On to ACGGACCC, for which the “PBM E-score” value came to 0.278.

ACGGAGAA: the “PBM E-score” value was 0.27.

As for ACCGGCCC, the “PBM E-score” value was 0.329.

ACTGCTAG: the “PBM E-score” value was determined as -0.267.

Turning to ACACCTGA, the “PBM E-score” value was determined as -0.135.

On to ATCGGACA, for which the “PBM E-score” value is 0.394.

For the sequence ACTATCGA, the “PBM E-score” value was -0.0147.

Take CGGATCTC: the “PBM E-score” value amounted to 0.279.

For AGGCGGAG, the “PBM E-score” value was 0.175.

Take GAGCCGGC: the “PBM E-score” value was 0.339.

For CAGTCCAC, the “PBM E-score” value was -0.272.

TAGCTTGA: the “PBM E-score” value amounted to -0.226.

On to CTGACTTC, for which the “PBM E-score” value was -0.0182.

For the sequence GCCTTAAC, the “PBM E-score” value came out at -0.0709.

For AAGCCGAT, the “PBM E-score” value was 0.399.

On to CGGCCGTC, for which the “PBM E-score” value was 0.277.

As to GACGGACA, the “PBM E-score” value is 0.325.

Take GAGCTGCA: the “PBM E-score” value is -0.00591.

Regarding CGGAAATC, the “PBM E-score” value was 0.352.

On to AGTCCGCG, for which the “PBM E-score” value was 0.297.

Consider CGCCGACA, for which the “PBM E-score” value is 0.215.

CATCCGTA: the “PBM E-score” value worked out at 0.2.

Consider ACGCCGGA, for which the “PBM E-score” value was 0.381.

For the sequence ACCCGGGG, the “PBM E-score” value is 0.306.

As for AGTCCTAT, the “PBM E-score” value came out at -0.0943.

With ACCCCGAC, the “PBM E-score” value was 0.308.

CTCCGGCC: the “PBM E-score” value was determined as 0.358.

Consider CATCGGGA, for which the “PBM E-score” value is 0.223.

As for ACCGACCG, the “PBM E-score” value is 0.314.

As for CGGGGGAA, the “PBM E-score” value is 0.354.

Take CTCGGCGA: the “PBM E-score” value amounted to 0.383.

As for AATTCCCT, the “PBM E-score” value amounted to -0.106.

On to GGCCGCGA, for which the “PBM E-score” value is 0.0621.

Turning to AAATTCCC, the “PBM E-score” value was 0.145.

Consider CAGCATTC, for which the “PBM E-score” value was determined as -0.162.

As for AGCCGGTA, the “PBM E-score” value worked out at 0.414.

In the case of CCCTCCAC, the “PBM E-score” value amounted to -0.233.

Take ACAAGAGC: the “PBM E-score” value is -0.109.

As to CGAGATAA, the “PBM E-score” value stood at 0.164.

Regarding CTCACACC, the “PBM E-score” value was -0.15.

As to ATTGGTTA, the “PBM E-score” value is -0.094.

As for ACCGATCT, the “PBM E-score” value amounted to 0.274.

For the sequence AAAGTAAG, the “PBM E-score” value amounted to -0.163.

For ATCCGGGC, the “PBM E-score” value came out at 0.364.

Regarding CTCCGGAC, the “PBM E-score” value was 0.454.

In the case of ACGCCCGT, the “PBM E-score” value was 0.251.

For CCCGGACG, the “PBM E-score” value was 0.388.

On to AGCCCCGG, for which the “PBM E-score” value is 0.373.

CCGGATAC: the “PBM E-score” value was found to be 0.323.

GTACCGAA: the “PBM E-score” value amounted to 0.0413.

For CAGTAAAC, the “PBM E-score” value is 0.00777.

Regarding AAATCGGT, the “PBM E-score” value turned out to be 0.246.

Take ACCTCGGC: the “PBM E-score” value was found to be 0.377.

For GCGGTCGA, the “PBM E-score” value is 0.163.

For the sequence CCCGGACA, the “PBM E-score” value was found to be 0.39.

Regarding TACCGCAA, the “PBM E-score” value came out at 0.08.

For TACGGAGA, the “PBM E-score” value amounted to 0.326.

CAGCCGGC: the “PBM E-score” value came to 0.331.

Turning to CTAGATGC, the “PBM E-score” value is -0.224.

Regarding CGGTAATC, the “PBM E-score” value is 0.327.

Consider TCTTGTCA, for which the “PBM E-score” value was -0.139.

In the case of ATGGACGA, the “PBM E-score” value was determined as 0.0824.

AAAGGTGG: the “PBM E-score” value worked out at -0.156.

As for CCCGATCC, the “PBM E-score” value is 0.31.

With GCCGGTGA, the “PBM E-score” value amounted to 0.274.

For CGACCGGA, the “PBM E-score” value was found to be 0.412.

With CAGGACAA, the “PBM E-score” value was 0.0261.

Take ACTTCTAC: the “PBM E-score” value is -0.119.

AATGTCCA: the “PBM E-score” value was -0.104.

With GGCCGGTA, the “PBM E-score” value is 0.344.

With ACCTTGAG, the “PBM E-score” value was found to be -0.113.

As to AACCGGCC, the “PBM E-score” value was 0.344.

Take CGGTTGAG: the “PBM E-score” value came out at 0.18.

For the sequence CTTTCTTA, the “PBM E-score” value was -0.125.

In the case of TATCGGAA, the “PBM E-score” value came out at 0.409.

For ATATCCCG, the “PBM E-score” value was 0.286.

As for CCGAAATC, the “PBM E-score” value worked out at 0.401.

On to ATACGGAA, for which the “PBM E-score” value was 0.33.

For CAATCGGG, the “PBM E-score” value was 0.205.

With GATCGGGA, the “PBM E-score” value was 0.136.

For CGCCTACC, the “PBM E-score” value is -0.0452.

As to GAGCCGGA, the “PBM E-score” value was found to be 0.379.

ATATCGCC: the “PBM E-score” value was 0.414.

As to AAATCCGA, the “PBM E-score” value is 0.457.

On to GCGTCGGA, for which the “PBM E-score” value is 0.375.

For the sequence CCCCGGAA, the “PBM E-score” value was 0.272.

CGTTGGTC: the “PBM E-score” value is -0.0912.

For CGGCGATA, the “PBM E-score” value is 0.472.

Turning to AACACCGC, the “PBM E-score” value is 0.278.

As to AAAGGCGC, the “PBM E-score” value turned out to be -0.0167.

Turning to ACCCAGTA, the “PBM E-score” value was -0.253.

Regarding ACCATAGT, the “PBM E-score” value was found to be -0.0861.

As to CGGCAATC, the “PBM E-score” value was found to be 0.284.

For CCATGGCC, the “PBM E-score” value stood at -0.0324.
